According to the supplement of paper PMC10849652:
About 8,800 targets were measured; listed, in parts, are those with a hit and a random draw of the rest. About 0.5% of all pairs of compound and target were hits. Unmarked numbers belong to inactive results.

These targets were tested with O=C1NC(=O)C(c2cnc3ccccn23)=C1c1cn2c3c(cc(F)cc13)CN(C(=O)N1CCCCC1)CC2 (assay: log2 fold change, soluble protein after heating vs DMSO (PISA); higher = thermal stabilisation; K562 lysate, 10 uM; active = over 0.2 and 3.5 SD of the protein, either way, in both replicates (recomputed)).
Method in brief: (§1)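 Dounce homogenisation of K562 pellets in PBS pH 7.4 with 1 mM MgCl2 produced a crude extract, used at 1 mg/mL protein. Exposure to 10 μM compound lasted 30 min, and aliquots were then heated for 3 min across 48°C-58°C, pooled and brought to 0.5% NP-40 at 4°C. The supernatant after 21,000xg for 90 min was quantified by TMTpro 16plex LC-MS/MS with channel sums equalised. Duplicate values are given as log-two fold change in thermal stability relative to solvent controls.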

Chain of UniProt Q13347 (Q13347 whole entry, looked up): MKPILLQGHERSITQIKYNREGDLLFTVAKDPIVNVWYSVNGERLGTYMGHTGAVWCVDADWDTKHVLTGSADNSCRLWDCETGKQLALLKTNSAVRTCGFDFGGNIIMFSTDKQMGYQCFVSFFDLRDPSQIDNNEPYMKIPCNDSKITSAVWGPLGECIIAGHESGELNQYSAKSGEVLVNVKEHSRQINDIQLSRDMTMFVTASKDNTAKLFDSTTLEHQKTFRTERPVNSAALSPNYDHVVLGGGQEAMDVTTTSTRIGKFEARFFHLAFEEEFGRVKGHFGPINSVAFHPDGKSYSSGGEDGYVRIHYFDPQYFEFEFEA
Chain of UniProt Q9NV70 (Q9NV70 whole entry, looked up): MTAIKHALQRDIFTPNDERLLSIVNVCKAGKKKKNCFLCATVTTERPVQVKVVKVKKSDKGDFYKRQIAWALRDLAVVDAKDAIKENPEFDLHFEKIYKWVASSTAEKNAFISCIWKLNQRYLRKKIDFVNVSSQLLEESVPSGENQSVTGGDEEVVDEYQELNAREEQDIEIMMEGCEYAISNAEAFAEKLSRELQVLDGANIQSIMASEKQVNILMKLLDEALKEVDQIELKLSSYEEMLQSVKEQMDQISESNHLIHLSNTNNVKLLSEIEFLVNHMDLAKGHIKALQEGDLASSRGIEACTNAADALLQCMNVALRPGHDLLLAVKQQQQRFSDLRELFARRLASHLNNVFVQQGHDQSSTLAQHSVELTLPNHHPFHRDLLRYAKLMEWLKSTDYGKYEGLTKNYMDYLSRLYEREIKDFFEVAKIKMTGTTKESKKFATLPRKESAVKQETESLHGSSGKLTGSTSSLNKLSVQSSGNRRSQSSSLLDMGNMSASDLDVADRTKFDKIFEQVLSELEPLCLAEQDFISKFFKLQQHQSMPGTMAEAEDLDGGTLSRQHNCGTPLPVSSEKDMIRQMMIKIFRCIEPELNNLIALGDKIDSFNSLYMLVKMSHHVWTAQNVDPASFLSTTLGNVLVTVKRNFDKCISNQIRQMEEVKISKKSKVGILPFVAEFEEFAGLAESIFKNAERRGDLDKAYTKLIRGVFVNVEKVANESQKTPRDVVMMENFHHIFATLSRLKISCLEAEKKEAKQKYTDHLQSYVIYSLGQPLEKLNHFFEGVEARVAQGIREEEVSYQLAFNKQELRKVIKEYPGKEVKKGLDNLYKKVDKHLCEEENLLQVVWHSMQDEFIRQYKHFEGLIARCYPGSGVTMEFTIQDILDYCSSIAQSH
Chain of UniProt Q8TB52 (Q8TB52 whole entry, looked up): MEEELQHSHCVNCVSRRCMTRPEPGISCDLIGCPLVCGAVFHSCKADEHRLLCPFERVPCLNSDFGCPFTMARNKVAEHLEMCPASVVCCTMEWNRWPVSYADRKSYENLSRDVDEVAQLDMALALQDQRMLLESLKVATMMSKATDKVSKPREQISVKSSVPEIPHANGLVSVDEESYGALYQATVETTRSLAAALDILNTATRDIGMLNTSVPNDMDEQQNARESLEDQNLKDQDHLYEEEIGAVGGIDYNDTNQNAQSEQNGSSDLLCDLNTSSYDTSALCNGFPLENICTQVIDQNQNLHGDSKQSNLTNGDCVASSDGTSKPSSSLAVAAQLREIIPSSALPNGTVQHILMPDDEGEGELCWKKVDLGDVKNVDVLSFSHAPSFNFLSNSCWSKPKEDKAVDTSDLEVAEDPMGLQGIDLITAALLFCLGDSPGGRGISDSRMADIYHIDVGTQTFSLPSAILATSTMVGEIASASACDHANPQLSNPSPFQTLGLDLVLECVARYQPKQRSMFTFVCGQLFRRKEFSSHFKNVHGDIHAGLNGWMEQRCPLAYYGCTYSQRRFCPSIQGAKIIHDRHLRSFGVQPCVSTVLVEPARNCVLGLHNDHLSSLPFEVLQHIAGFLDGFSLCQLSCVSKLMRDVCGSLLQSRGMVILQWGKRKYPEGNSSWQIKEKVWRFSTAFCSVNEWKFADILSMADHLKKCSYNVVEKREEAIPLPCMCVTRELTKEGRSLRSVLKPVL
Chain of UniProt Q9NVI1 (Q9NVI1 whole entry, looked up): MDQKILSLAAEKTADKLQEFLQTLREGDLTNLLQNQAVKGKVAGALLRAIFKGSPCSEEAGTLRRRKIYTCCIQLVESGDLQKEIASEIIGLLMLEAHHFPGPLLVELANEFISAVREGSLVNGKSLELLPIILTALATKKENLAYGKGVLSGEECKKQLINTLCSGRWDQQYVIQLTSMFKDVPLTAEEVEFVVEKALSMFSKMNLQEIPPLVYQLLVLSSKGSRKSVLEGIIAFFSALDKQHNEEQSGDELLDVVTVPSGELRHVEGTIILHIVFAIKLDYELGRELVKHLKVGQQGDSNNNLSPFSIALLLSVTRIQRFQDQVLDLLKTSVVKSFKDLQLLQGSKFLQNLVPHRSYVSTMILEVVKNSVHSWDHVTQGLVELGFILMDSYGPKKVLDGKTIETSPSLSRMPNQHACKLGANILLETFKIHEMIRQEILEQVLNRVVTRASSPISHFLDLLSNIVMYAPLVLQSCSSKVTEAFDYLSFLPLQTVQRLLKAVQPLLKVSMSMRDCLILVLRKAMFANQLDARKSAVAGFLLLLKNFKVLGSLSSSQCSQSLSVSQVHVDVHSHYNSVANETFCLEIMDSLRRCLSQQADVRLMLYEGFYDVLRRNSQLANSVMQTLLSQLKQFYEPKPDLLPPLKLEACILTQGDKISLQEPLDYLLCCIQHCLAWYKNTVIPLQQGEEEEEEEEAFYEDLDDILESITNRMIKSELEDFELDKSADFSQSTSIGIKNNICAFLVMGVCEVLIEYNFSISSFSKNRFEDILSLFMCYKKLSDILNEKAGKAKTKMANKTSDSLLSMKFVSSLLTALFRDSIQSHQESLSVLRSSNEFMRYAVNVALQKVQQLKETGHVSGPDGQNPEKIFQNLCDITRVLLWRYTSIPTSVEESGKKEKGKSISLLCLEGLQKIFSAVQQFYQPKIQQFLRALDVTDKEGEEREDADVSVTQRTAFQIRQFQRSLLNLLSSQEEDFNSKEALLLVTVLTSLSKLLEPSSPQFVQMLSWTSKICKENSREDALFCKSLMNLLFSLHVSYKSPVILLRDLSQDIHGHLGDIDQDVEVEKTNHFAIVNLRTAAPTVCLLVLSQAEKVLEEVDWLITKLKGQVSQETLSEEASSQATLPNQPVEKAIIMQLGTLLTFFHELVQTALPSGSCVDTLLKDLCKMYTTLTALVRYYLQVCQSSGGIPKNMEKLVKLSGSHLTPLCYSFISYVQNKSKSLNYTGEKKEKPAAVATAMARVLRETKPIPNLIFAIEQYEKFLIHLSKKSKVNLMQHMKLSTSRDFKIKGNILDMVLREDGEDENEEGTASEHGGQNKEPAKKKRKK
Chain of UniProt P41214 (P41214 whole entry, looked up): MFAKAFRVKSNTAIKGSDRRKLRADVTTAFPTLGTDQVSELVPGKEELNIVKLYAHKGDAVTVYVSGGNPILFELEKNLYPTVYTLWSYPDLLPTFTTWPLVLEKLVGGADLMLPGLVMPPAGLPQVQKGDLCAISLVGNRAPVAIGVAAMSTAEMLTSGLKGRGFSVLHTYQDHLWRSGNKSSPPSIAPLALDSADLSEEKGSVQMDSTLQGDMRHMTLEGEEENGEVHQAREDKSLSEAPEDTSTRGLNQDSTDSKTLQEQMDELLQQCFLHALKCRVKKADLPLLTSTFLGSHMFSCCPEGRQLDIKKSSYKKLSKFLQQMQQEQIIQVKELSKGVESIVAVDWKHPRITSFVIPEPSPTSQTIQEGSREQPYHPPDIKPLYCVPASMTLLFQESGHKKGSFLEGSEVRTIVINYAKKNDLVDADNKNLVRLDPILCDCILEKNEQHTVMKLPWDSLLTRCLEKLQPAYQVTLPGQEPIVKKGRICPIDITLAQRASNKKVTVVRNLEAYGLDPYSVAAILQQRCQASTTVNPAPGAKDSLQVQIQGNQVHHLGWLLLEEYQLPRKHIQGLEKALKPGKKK
Chain of UniProt Q13144 (Q13144 whole entry, looked up): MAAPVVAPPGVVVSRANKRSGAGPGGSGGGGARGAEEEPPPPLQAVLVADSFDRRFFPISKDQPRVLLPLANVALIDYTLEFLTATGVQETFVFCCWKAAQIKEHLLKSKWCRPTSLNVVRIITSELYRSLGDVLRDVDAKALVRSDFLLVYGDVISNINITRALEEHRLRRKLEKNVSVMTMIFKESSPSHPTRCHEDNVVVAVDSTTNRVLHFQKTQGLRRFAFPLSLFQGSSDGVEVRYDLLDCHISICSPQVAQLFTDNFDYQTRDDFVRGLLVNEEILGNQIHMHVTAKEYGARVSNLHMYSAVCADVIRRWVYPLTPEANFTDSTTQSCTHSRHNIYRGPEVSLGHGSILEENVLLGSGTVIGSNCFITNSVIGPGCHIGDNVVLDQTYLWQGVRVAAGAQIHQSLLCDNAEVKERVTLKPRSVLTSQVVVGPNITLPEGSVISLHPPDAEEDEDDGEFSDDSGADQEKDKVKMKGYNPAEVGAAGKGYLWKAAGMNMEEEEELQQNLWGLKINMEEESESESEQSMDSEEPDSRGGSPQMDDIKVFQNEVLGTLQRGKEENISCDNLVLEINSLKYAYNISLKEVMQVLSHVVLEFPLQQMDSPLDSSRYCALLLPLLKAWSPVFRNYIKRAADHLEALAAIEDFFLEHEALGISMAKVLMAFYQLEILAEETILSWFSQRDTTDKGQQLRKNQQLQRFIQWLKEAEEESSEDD
Chain of UniProt Q14318 (Q14318 whole entry, looked up): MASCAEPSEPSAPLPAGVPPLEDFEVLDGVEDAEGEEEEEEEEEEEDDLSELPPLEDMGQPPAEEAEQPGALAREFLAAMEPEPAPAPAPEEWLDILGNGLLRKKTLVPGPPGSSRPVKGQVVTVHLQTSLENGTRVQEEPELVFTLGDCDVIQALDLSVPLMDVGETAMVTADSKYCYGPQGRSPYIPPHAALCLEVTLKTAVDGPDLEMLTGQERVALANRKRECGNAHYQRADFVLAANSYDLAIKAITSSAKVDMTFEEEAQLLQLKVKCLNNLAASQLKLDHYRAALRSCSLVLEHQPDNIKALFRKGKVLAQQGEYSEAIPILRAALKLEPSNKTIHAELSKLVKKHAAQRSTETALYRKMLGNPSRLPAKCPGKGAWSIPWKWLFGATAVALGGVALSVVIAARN

Row | Target | log2 fold change
1 | FNTB (UniProt P49356) | -0.032
2 | ELF2 (UniProt Q15723) | -0.011
3 | EFCAB14 (UniProt O75071) | 0.029
4 | FDX2 (UniProt Q6P4F2) | -0.066
5 | FBXO30 (UniProt Q8TB52) | -0.019
6 | GFPT1 (UniProt Q06210) | 0.012
7 | FTL (UniProt P02792) | 0.011
8 | FAT2 (UniProt Q9NYQ8) | 0.178
9 | ENSA isoform 3 (UniProt O43768) | 0.003
10 | FKBP8 isoform 2 (UniProt Q14318) | -0.028
11 | ENO1, A0A2R8YEM5 | 0.017
12 | FIGNL1 (UniProt Q6PIW4) | 0
13 | GCLM (UniProt P48507) | 0.032
14 | EXOC1 (UniProt Q9NV70) | -0.019
15 | ERLIN2 (UniProt O94905) | -0.005
16 | EPRS (UniProt P07814) | 0.009
17 | EIF2D (UniProt P41214) | 0.04

Row | Target | log2 fold change
18 | FADS1, A0A0A0MR51 | -0.046
19 | EPN2 (UniProt O95208) | -0.001
20 | EMP3 (UniProt P54852) | -0.014
21 | DTWD1 (UniProt Q8N5C7) | -0.028
22 | FIG4 (UniProt Q92562) | 0.056
23 | FAM98A (UniProt Q8NCA5) | 0.01
24 | FIBP (UniProt O43427) | -0.02
25 | G6PD isoform 2 (UniProt P11413) | -0.003
26 | GALNT2 (UniProt Q10471) | -0.09
27 | ETFRF1 (UniProt Q6IPR1) | 0.051
28 | ERBIN isoform 8 (UniProt Q96RT1) | -0.017
29 | FAM204A (UniProt Q9H8W3) | 0.044
30 | EIF3I (UniProt Q13347) | -0.005
31 | DTL (UniProt Q9NZJ0) | 0.052
32 | FXR1 (UniProt P51114) | -0.041
33 | FANCI (UniProt Q9NVI1) | 0.018
34 | EIF2B5 (UniProt Q13144) | -0.029

What follows are targets tested with c1cn2cc(-c3ccc4cn[nH]c4c3)nc(Nc3ccc(N4CCOCC4)cc3)c2n1 [entospletinib] in the same assay as above.
Method in brief: as §1

Row | Target | log2 fold change
35 | FNTB (UniProt P49356) | -0.048
36 | ELF2 (UniProt Q15723) | -0.03
37 | EFCAB14 (UniProt O75071) | 0.013
38 | FDX2 (UniProt Q6P4F2) | 0.042
39 | FBXO30 (UniProt Q8TB52) | 0.013
40 | GFPT1 (UniProt Q06210) | 0.019
41 | FTL (UniProt P02792) | -0.151
42 | FAT2 (UniProt Q9NYQ8) | 0.162
43 | ENSA isoform 3 (UniProt O43768) | -0.014
44 | FKBP8 isoform 2 (UniProt Q14318) | 0.018
45 | ENO1, A0A2R8YEM5 | 0.04
46 | FIGNL1 (UniProt Q6PIW4) | 0.05
47 | GCLM (UniProt P48507) | 0.021
48 | EXOC1 (UniProt Q9NV70) | 0.019
49 | ERLIN2 (UniProt O94905) | 0.016
50 | EPRS (UniProt P07814) | 0.021

Row | Target | log2 fold change
51 | EIF2D (UniProt P41214) | 0.02
52 | FADS1, A0A0A0MR51 | -0.028
53 | EPN2 (UniProt O95208) | 0.012
54 | EMP3 (UniProt P54852) | 0.144
55 | DTWD1 (UniProt Q8N5C7) | 0.036
56 | FIG4 (UniProt Q92562) | 0.052
57 | FAM98A (UniProt Q8NCA5) | 0.006
58 | FIBP (UniProt O43427) | -0.049
59 | G6PD isoform 2 (UniProt P11413) | 0.032
60 | GALNT2 (UniProt Q10471) | -0.034
61 | ERBIN isoform 8 (UniProt Q96RT1) | -0.002
62 | EIF3I (UniProt Q13347) | 0.005
63 | FXR1 (UniProt P51114) | 0.023
64 | FANCI (UniProt Q9NVI1) | 0.039
65 | EIF2B5 (UniProt Q13144) | 0.013
